Test results taken from PubChem BioAssay.
Records with an inconclusive call do not appear. Calls of active or inactive are those of the source.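 How the source made its calls, unless noted: active means GFP response below 50% of the DMSO control; inconclusive means fewer than 70 events counted for a yeast strain; inactive means the rest.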

How the values were obtained:
[1] = rapamycin-like changes in RPL19A-GFP expression – cell-based, S. cerevisiae, multiplex flow cytometry, primary screen (AID 1862; in the data active means percent of DMSO control GFP below about 86%;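 further: lower values mimic rapamycin by blocking the RPL19A rise seen in DMSO cells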); settings: S. cerevisiae RPL19A-GFP strain, flow cytometry fluorescence, 3 h; at 10 µM; stronger effect = lower value
[2] = TOR pathway GLN3 branch reporter MEP2-GFP changes – S. cerevisiae, multiplex flow cytometry, primary screen (AID 1867;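 active means GFP response, as percent of the DMSO control, above the screen-wide mean plus 3 SD, about 139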;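 further: median GFP channel fluorescence of barcode-gated MEP2-GFP cells measured by flow cytometry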); settings: S. cerevisiae MEP2-GFP strain, 3 h, at 10 µM, stronger effect = higher value, 100% means same as DMSO wells
[3] = TOR pathway RTG branch CIT2 reporter changes – S. cerevisiae, GFP fusion, multiplex flow cytometry, primary screen (AID 1870;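 active means percent response above a set limit, the screen-wide mean plus 3 SD, cut at about 130% in these data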;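 further: barcoded CIT2-GFP strain pooled with four other GFP strains with rapamycin as positive control; median GFP fluorescence per well over plate mean of DMSO wells so 100% = DMSO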); settings: S. cerevisiae CIT2-GFP expression, 3 h, at 10 µM, stronger effect = higher value
[4] = TOR pathway LAP4-GFP level changes – S. cerevisiae, multiplex flow cytometry, primary screen (AID 1873;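 active means GFP signal, as percent of the solvent control, above the screen mean plus 3 SD, about 149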); settings: S. cerevisiae LAP4-GFP expression, 3 h, at 10 µM, stronger effect = higher value
[5] = yeast AGP1-GFP level changes, GLN3 branch – cell-based, multiplex flow cytometry, S. cerevisiae, primary screen (AID 1887;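 active means GFP signal above the screen-wide mean plus 3 SD, that is over about 124.5% of the solvent control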;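 further: AGP1-GFP fusion strain of S. cerevisiae within a five-strain barcoded multiplex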); settings: 3 h, at 10 µM, stronger effect = higher value
[6] = hit retest on RPL19A-GFP reporter strain – cell-based, S. cerevisiae, flow cytometry, cherry picks, mother/daughter gates, confirmation (AID 2270); settings: 3 h, at 10 µM, stronger effect = lower value, 100 = same GFP as DMSO wells
[7] = yeast TOR pathway reporter LAP4-GFP change – cell-based, cherry picks, flow cytometry, mother/daughter gates, confirmation (AID 2271;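 active means GFP response above 150% of the DMSO control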;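 further: ratio of sample to DMSO plate mean so 100% equals DMSO level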); settings: S. cerevisiae LAP4-GFP strain, 3 h, at 10 µM, stronger effect = higher value, 100 means same as DMSO control
[8] = TOR pathway reporter MEP2-GFP, retest of hits – S. cerevisiae, flow cytometry GFP, cherry picks, confirmation (AID 2272;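 active means GFP response above 150% of the DMSO control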;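 further: ratio of well signal to plate DMSO mean so 100% equals DMSO level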); settings: S. cerevisiae MEP2-GFP strain, 3 h, at 10 µM, stronger effect = higher value
[9] = TOR pathway CIT2 reporter hit retest – S. cerevisiae, GFP fusion, cherry picks, mother/daughter gates, confirmation (AID 2274;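 active means GFP response above 150% of the DMSO level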); settings: S. cerevisiae CIT2-GFP strain, flow cytometry, 3 h, at 10 µM, stronger effect = higher value
[10] = reduced mouse 2C T cell binding to pMHC/ICAM-1 vesicles – MLPCN validation set, flow cytometry, LFA-1/ICAM-1 modulator project, pilot screen (AID 2523;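 active means response below a set limit, under 55% cells CD8-positive and vesicle-bound, and CD8 cells' 90th-percentile brightness under 279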;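 on vesicle binding response: mean PE anti-B7-1 fluorescence of CD8+ cells relative to row control; 100% = QL9-loaded vesicles with DMSO vehicle in the same plate row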); settings: 2C mouse CD8+ T cells, at 7 µM, stronger effect = lower value; double positive events: measured here: CD8+/vesicle+ event percentage
[11] = target: Integrin beta-1 (Homo sapiens) + Integrin alpha-4 (Homo sapiens) (UniProt P13612+P05556); experiment: alpha4beta1 integrin LIBS antibody binding reduction – U937 cells, HUTS-21 mAb, flow cytometry, validation set, VLA-4 allosteric modulator project, pilot screen (AID 2674;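 active means inhibition above 50%, about 3 SD of the validation set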;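 further: antibody binding induced by the VLA-4 ligand LDV present at three times its Kd; 0% = LDV ligand with antibody and no compound and 100% = antibody without LDV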); settings: HUTS-21 LIBS mAb binding, at 6.7 µM, stronger effect = higher value, binding induced by LDV ligand
Chain of Integrin beta-1 (Homo sapiens) + Integrin alpha-4 (Homo sapiens) (P05556 whole entry, looked up): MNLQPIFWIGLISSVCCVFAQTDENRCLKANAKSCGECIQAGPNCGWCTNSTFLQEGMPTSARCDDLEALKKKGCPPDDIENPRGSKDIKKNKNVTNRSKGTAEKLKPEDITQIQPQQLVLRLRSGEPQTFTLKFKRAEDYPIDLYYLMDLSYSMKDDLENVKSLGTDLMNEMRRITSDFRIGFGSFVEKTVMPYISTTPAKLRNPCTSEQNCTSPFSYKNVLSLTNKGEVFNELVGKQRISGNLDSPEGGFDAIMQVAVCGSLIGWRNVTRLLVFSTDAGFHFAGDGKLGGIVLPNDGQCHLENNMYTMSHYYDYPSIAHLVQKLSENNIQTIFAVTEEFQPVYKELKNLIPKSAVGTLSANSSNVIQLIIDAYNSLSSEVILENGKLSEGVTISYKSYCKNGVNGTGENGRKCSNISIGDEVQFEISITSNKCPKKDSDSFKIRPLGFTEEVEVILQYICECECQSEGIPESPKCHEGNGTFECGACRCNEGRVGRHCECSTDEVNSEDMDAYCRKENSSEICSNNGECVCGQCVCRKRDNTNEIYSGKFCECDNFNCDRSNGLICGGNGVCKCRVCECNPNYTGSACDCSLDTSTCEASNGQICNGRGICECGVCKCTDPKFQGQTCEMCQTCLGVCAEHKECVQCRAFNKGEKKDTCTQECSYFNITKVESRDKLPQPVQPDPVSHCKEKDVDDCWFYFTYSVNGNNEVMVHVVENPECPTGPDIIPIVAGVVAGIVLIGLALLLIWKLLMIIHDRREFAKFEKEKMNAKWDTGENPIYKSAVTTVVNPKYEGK
Chain of Integrin beta-1 (Homo sapiens) + Integrin alpha-4 (Homo sapiens) (P13612 whole entry, looked up): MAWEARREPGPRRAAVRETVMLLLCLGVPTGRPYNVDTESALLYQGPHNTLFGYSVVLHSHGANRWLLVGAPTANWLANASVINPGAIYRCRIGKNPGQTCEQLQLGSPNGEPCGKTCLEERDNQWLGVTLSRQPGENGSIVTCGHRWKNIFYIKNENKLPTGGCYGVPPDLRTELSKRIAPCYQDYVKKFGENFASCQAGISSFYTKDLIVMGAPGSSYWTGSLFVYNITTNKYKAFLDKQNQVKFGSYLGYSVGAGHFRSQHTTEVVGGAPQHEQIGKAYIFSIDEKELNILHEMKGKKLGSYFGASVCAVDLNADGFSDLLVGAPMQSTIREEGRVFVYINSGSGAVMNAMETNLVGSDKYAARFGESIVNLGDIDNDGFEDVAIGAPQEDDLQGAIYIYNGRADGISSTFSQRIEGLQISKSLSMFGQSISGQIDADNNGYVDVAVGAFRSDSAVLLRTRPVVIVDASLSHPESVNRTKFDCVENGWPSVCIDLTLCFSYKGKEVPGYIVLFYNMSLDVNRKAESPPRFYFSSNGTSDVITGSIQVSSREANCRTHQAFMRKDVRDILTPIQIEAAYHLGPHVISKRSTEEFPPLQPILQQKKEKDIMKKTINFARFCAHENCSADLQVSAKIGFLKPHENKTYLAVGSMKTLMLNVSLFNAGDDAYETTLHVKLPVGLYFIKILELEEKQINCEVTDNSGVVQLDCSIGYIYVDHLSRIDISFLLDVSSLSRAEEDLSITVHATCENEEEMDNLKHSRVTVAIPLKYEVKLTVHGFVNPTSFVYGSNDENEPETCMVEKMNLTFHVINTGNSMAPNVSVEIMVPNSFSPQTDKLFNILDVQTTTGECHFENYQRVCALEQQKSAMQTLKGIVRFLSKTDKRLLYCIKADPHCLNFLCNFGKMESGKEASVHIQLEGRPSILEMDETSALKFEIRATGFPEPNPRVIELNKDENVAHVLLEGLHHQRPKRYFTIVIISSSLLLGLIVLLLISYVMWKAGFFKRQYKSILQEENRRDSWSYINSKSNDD

[12] = calorie-restriction mimetic ROS inhibitors, yeast – validation compound set, pilot screen (AID 2706;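 active means superoxide response below 65% of plate, a cut near 3 SD across the whole screen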;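 further: yeast exposed to compound for one week at 30 degrees C before staining; 100% = mean of all compound wells on the same plate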); settings: S. cerevisiae aging, superoxide DHE fluorescence; at 10 µM; stronger effect = lower value
[13] = target: Beta-adrenergic receptor kinase 1 (Homo sapiens) (UniProt P25098); experiment: GRK2 binders displacing RNA aptamer, biochemical, validation, human GRK2, bead flow cytometry (AID 488806;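 active means aptamer binding inhibition above 30%, about 3 SD of noise from non-fluorescent compounds; inactive means inhibition at or below 30%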); settings: bead-bound GRK2, FAM-aptamer displacement, at 10 µM, stronger effect = higher value
Chain of Beta-adrenergic receptor kinase 1 (Homo sapiens) (P25098 whole entry, looked up): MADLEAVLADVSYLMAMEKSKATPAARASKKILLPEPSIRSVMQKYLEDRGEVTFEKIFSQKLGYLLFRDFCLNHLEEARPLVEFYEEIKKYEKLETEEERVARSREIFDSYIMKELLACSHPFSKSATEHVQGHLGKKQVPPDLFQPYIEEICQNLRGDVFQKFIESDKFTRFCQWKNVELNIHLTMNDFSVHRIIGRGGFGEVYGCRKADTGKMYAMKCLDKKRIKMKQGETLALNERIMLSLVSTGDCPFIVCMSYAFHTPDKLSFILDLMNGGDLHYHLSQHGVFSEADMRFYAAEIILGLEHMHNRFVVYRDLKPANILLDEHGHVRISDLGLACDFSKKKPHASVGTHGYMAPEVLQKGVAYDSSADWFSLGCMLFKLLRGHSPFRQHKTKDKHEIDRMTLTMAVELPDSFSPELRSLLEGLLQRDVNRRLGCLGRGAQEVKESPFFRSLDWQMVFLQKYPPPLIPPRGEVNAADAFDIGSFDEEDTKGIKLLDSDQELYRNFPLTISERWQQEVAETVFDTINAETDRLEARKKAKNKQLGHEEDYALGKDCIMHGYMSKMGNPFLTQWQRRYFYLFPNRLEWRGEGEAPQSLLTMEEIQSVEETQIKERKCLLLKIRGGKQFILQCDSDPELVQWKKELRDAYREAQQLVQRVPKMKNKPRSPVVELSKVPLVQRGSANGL

[14] = target: Beta-2 adrenergic receptor (Homo sapiens) (UniProt P07550); experiment: agonist-induced loss of surface beta2AR – cell-based, FAP fluorogen, flow cytometry, validation set, pilot screen (AID 504459;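 active means percent response above 42, roughly 3 SD of non-fluorescent test compounds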;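 further: agonist-driven loss of surface beta2AR via internalization measured by FAP dye flow cytometry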); settings: Am2.2-beta2AR cells, at 10 µM, stronger effect = higher value
Chain of Beta-2 adrenergic receptor (Homo sapiens) (P07550 whole entry, looked up): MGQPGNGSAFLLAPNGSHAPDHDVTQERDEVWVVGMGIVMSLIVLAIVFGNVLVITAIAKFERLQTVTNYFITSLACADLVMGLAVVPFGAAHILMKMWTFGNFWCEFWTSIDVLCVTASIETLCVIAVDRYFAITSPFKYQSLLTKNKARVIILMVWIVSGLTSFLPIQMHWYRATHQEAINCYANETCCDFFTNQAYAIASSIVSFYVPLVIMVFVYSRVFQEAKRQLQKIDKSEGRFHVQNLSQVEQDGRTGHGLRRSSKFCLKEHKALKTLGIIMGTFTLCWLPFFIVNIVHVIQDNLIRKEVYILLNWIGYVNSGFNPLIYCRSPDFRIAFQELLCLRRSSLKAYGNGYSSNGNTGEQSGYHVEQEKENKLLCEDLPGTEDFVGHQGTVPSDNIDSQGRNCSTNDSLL

[15] = target: AP-2 complex subunit beta (Homo sapiens) (UniProt P63010); experiment: beta-arrestin/AP2 interaction blockers – biochemical, validation set, GST-AP2 beads, flow cytometry, pilot screen (AID 504541;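 active means inhibition above 54%, about 3 SD of non-fluorescent compounds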;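 further: AP2 carries R879A mutation and is captured from E. coli lysate; bead-bound FITC arrestin peptide fluorescence measuring arrestin peptide binding to AP2; 0% = DMSO wells and 100% = excess unlabeled arrestin peptide control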); settings: FITC arrestin peptide, at 10 µM, stronger effect = higher value, AP2 beta2 appendage fragment, R879A mutant
Chain of AP-2 complex subunit beta (Homo sapiens) (P63010 whole entry, looked up, the tested form may be a part, one chain of several): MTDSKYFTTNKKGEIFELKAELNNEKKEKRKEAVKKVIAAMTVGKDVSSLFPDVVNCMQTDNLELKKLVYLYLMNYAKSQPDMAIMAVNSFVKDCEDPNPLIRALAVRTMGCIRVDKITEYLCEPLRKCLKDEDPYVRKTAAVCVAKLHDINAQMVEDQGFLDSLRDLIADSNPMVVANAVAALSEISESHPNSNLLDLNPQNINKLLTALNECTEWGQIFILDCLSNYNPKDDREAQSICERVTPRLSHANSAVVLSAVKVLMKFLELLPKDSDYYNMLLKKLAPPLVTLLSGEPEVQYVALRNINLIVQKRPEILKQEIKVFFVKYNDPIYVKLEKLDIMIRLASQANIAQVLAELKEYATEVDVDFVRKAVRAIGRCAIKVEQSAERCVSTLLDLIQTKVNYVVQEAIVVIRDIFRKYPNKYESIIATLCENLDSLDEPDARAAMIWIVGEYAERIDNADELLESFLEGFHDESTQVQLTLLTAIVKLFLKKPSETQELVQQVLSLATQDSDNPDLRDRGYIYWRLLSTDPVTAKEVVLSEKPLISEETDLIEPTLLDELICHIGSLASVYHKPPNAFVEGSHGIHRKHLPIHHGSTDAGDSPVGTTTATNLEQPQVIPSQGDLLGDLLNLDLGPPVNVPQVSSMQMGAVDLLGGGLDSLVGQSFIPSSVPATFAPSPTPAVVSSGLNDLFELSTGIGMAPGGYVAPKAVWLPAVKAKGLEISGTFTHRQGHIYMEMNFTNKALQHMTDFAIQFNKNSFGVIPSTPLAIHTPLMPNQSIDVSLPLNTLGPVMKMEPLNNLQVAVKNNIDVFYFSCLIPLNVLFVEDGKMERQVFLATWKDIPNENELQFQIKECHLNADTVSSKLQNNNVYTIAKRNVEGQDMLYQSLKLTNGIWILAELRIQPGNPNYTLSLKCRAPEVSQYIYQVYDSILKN

[16] = cytosolic pH regulators acting via V-ATPase – S. cerevisiae, pHLuorin, HTS validation (AID 504600; in the data active means response above about 15%;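 further: plate controls were DMSO for no effect and reference compound for full effect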); settings: V-ATPase proton transport, at 10 µM, stronger effect = higher value
[17] = test system: anti-desmoglein-3 scFv antibody binding to human DSG3; experiment: blockers of pathogenic pemphigus antibody–desmoglein-3 binding – biochemical, validation compound set, bead-based, flow cytometry, pilot screen (AID 588368;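 active means binding below the plate cutoff, the plate median minus 3 SD, with a reading above zero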;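 further: signal is the median channel fluorescence of bead-bound GFP antibody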); settings: Protein G beads, DSG3-Fc, scFv-GFP binding, at 10 µM, stronger effect = lower value
[18] = Nile Red efflux blockade in pump-expressing yeast – validation compound set, multiplex, phenotypic, pilot screen (AID 588506;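 active means efflux inhibition above 0.42, the validation set average plus 4 SD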;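 further: Nile Red retained in cells so higher fluorescence means more efflux inhibition; 0 = negative control wells and 1 = enniatin B 25 µM full block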); settings: S. cerevisiae pump-expressing triplex, Nile Red efflux flow cytometry; at 10 µM; stronger effect = higher value; the pumps come from Candida albicans
[19] = target: ATP-binding cassette sub-family B member 6 (Homo sapiens) (UniProt Q9NP58); experiment: blockers of ABCB6-driven porphyrin uptake – K562-ABCB6 cells, flow cytometry, validation set, pilot screen (AID 588550;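 active means inhibition above the screen-wide mean plus 3 SD, about 51%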;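 further: 0% = DMSO wells and 100% = benzethonium chloride 70 µM positive control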); settings: K562-ABCB6 porphyrin accumulation, 1 h, at 10 µM, stronger effect = higher value
Chain of ATP-binding cassette sub-family B member 6 (Homo sapiens) (Q9NP58 whole entry, looked up): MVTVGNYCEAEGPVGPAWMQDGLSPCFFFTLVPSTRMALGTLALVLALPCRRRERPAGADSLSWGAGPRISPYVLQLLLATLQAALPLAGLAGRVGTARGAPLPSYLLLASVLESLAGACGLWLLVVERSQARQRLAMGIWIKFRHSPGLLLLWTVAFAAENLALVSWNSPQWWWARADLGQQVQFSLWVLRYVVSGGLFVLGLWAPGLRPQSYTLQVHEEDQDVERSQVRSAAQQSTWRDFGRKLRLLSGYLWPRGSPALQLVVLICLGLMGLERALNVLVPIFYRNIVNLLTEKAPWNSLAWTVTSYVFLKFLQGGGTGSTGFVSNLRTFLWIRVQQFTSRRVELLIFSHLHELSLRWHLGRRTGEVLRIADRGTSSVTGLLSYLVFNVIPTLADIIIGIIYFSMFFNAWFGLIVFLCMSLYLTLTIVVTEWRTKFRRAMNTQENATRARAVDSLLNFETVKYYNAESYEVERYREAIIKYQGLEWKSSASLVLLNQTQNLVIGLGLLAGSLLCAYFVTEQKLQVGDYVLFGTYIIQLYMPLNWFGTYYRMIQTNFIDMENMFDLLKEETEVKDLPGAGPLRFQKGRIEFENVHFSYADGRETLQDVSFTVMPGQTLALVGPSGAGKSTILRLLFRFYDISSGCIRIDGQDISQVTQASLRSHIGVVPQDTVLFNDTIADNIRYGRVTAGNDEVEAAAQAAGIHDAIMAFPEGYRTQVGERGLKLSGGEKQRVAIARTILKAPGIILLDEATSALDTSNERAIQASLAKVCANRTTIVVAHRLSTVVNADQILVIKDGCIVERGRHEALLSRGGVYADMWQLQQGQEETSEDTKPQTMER

[20] = AML differentiation inducers, ER-HoxA9 marrow cells – cell-based, GFP/MAC1 double positive, flow cytometry, validation set, primary screen (AID 588685;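 active means differentiation response of at least 50%, scaled between solvent and reference control, from cells with both markers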;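 further: compound exposure lasts four days before antibody staining and flow analysis; 0% = DMSO wells and 100% = 5 µM fulvestrant positive control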); settings: stronger effect = higher value, normalized: vehicle 0, fulvestrant 100
[21] = measured here: daughter cell gate
[22] = measured here: mother cell gate
[23] = measured here: daughter cell gate response
[24] = measured here: mother cell gate response

CS(=O)(=O)Nc1cccc(C(=O)CC2(O)C(=O)Nc3ccc(Br)cc32)c1 (stereo unspecified)
90.2%: GFP response, % of DMSO [9, 21]
96.2%: GFP response vs DMSO [6, 22] | GFP response relative to DMSO [7, 24]
57.6%: double positive events [10]
inactive: percent of DMSO control GFP [1] 85.9% | GFP response vs DMSO [4] 139% | GFP response vs DMSO [6] 101% | GFP response relative to DMSO [7] 98.2% | GFP response vs DMSO [8] 99% | GFP response, % of DMSO [9] 100% | vesicle binding response [10] 34.1% | inhibition [11] -10.8% | superoxide response (% of plate) [12] 112% | aptamer binding inhibition [13] 4% | response [14] -1.29% | inhibition [15] 50% | response [16] -8.12% | binding (% of control) [17] 101% | efflux inhibition (fraction of control) [18] 0.08 | inhibition [19] 7% | differentiation response [20] 5.13%
95.9%: GFP response relative to DMSO [7, 23]
92.4%: GFP response vs DMSO [6, 21]
active: GFP response vs DMSO [2] 150% | percent response of DMSO control [3] 142% | GFP response, % of DMSO [5] 129%
90.7%: GFP response, % of DMSO [9, 22]

CC(=O)[C@H]1CC[C@H]2[C@@H]3CCC4=CC(=O)CC[C@]4(C)[C@H]3[C@H](O)C[C@]12C
102%: GFP response relative to DMSO [7, 23] | GFP response, % of DMSO [9, 21]
99.7%: GFP response vs DMSO [6, 22]
inactive: percent of DMSO control GFP [1] 93% | percent response of DMSO control [3] 99.2% | GFP response vs DMSO [4] 85.3% | GFP response, % of DMSO [5] 93.3% | GFP response vs DMSO [6] 99.1% | GFP response relative to DMSO [7] 100% | GFP response vs DMSO [8] 97.5% | GFP response, % of DMSO [9] 101% | vesicle binding response [10] 64.9% | inhibition [11] -20.7% | superoxide response (% of plate) [12] 109% | aptamer binding inhibition [13] 3% | response [14] 0.15% | inhibition [15] 16.3% | response [16] -2.3% | binding (% of control) [17] 97.4% | efflux inhibition (fraction of control) [18] 0.12 | inhibition [19] 2% | differentiation response [20] 4.09%
57.7%: double positive events [10]
98.5%: GFP response relative to DMSO [7, 24]
99.3%: GFP response vs DMSO [6, 21]
active: GFP response vs DMSO [2] 147%
99.1%: GFP response, % of DMSO [9, 22]

C[C@]12CC[C@@H]3c4ccc(O)cc4C(=O)C[C@H]3[C@@H]1CC[C@@H]2O
inactive: percent of DMSO control GFP [1] 98.3% | percent response of DMSO control [3] 116% | GFP response vs DMSO [4] 88% | GFP response, % of DMSO [5] 97.5% | GFP response vs DMSO [6] 97.4% | GFP response relative to DMSO [7] 90.2% | GFP response vs DMSO [8] 95.7% | GFP response, % of DMSO [9] 111% | inhibition [11] -0.33% | superoxide response (% of plate) [12] 104% | aptamer binding inhibition [13] 1% | response [14] -10.5% | inhibition [15] 44.1% | response [16] -4.63% | binding (% of control) [17] 91.9% | efflux inhibition (fraction of control) [18] 0.37 | inhibition [19] 0% | differentiation response [20] 0.82%
95.6%: GFP response vs DMSO [6, 21] | GFP response relative to DMSO [7, 23]
39.3%: double positive events [10]
active: GFP response vs DMSO [2] 148% | vesicle binding response [10] 60.7%
113%: GFP response, % of DMSO [9, 22]
98.5%: GFP response vs DMSO [6, 22]
108%: GFP response, % of DMSO [9, 21]
92.1%: GFP response relative to DMSO [7, 24]
